Values without a mark were called inactive. Calls of active or inactive are those of the source.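 The calls were made as follows: active = inhibition of the reporter signal at or above 50%; inactive = inhibition below 50%.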

The nature of this assay: inhibitors of poly I:C-induced TLR3 signaling, primary screen, cell-based, poly I:C stimulus, luciferase, 10K MLSCN set (AID 602277). Particulars: HEK293-TLR3 RL24 IRF3 luciferase reporter, at 10 µM, active compounds read high. For orientation: A reporter such as luciferase makes a cellular process visible.
As to `c1ccc(-n2ncc3c(N4CCCCC4)ncnc32)cc1`, the inhibition (usually the drop in the measured response relative to a control, in per cent) was 10.6%.
To `CCCCn1cnc2c1c(=O)n(C)c(=O)n2C` belongs -3.57%; to `CCOC(=O)C1=C(C)Nc2nnnn2C1c1ccc(OC)c(Br)c1` (centres undefined), -12.8%; to `Cc1ccc(S(=O)(=O)Nc2nc3ccccc3nc2NCc2ccco2)cc1`, -121%.
With `CCOC(=O)c1ccc2ncc(C(=O)OCC)c(NCCN(C)C)c2c1` the figure was 44%; with `N#Cc1c2n(c(=S)n(-c3ccccn3)c1=O)CCCCC2`, 11%.
For `Cc1ccc2nc(-c3ccc4c(c3)OCCO4)cc(C(=O)O)c2c1`, the inhibition is 98.1% (active).
To `N#Cc1c(N)c(C(=O)c2ccccc2)n2c1CCCC2` belongs 14.6%; to `COCCn1c(COc2ccc(Cl)cc2)nnc1SCC(N)=O`, 25.2%; to `CC1Cc2ccccc2N1S(=O)(=O)c1cccc(C(=O)OCC(=O)NC2CCS(=O)(=O)C2)c1` (centres undefined), 29.8%.
To `C=CCn1c(SCC(=O)NC2CCCCC2)nnc1-c1sc(N)nc1C` belongs 16.4%; to `Cc1ccc(CSc2nc3c(c(=O)[nH]2)CCC3)cc1`, 8.89%.
In the case of `Cc1nnc(NC(=O)c2ccco2)s1`, the inhibition is 14.4%.
With `CCN(CC)c1ccc2cc(NC(=O)CCC(=O)O)c(=O)oc2c1` the figure was 92.5% (active).
On to `CCCCC(=O)NCCc1ccc(S(N)(=O)=O)cc1`, for which the inhibition is 10.4%.
With `COc1ccc(NC(=O)CN(c2cc(C)cc(C)c2)S(=O)(=O)c2c(C)noc2C)cc1OC` the figure was 38%; with `COc1cccc(NC(=O)N[C@@H](Cc2ccccc2)C(=O)O)c1`, 15.1%; with `COc1cccc(C2=Nn3c(nnc3-c3ccccc3O)SC2)c1`, 19.2%.
With `CC(=O)C1=C(C)Nc2ncnn2C1c1cccc(OCc2ccccc2)c1` (centres undefined) the figure was 29%.
With `O=C1C(C=NCCCn2ccnc2)=C(O)c2ccccc21` the figure was 37.1%.
In the case of `CS(=O)(=O)NCC(c1cccnc1)N1CCN(c2ccc(F)cc2)CC1` (centres undefined), the inhibition is 1.56%.
To `CN(C)c1nc(Oc2ccc(=O)n(C)n2)nc(N2CCOCC2)n1` belongs 10.1%; to `O=C(Nc1ccc(N2CCOCC2)cc1)c1cc2ccccc2o1`, -187%; to `Cn1nnnc1SCC(=O)NC1CCCCC1`, 19.8%.
With `CCn1nc(CC(=O)Nc2nnc(CC(=O)N3CCCCC3)s2)c2ccccc2c1=O` the figure was 25.2%.
As to `c1ccc(C(Cc2nc(-c3ccccn3)no2)c2ccccc2)cc1`, the inhibition was 14.4%.
To `COCCNC(=O)CCc1nc(-c2ccccc2)no1` belongs 16.3%; to `CC1(C)CC(=O)N(CC(=O)NCc2ccccc2)c2ccccc2S1(=O)=O`, 20.7%; to `CCN1C(=O)Cc2cc(S(=O)(=O)N3CCOCC3)ccc21`, -4.25%.
With `COc1cc2c(C#N)c(N3CCOCC3)nc(N)c2c(N)n1` the figure was 46.9%; with `Cc1ccc(S(=O)(=O)N2CCCC2C(=O)OCc2nc3ccccc3s2)cc1` (centres undefined), 25.2%; with `COC(=O)CNC(=O)COC(=O)c1cc(Cl)cc(Cl)c1N`, 3.33%.
Consider `CCCCn1c(=O)[nH]c(=O)c2c1nc(-c1ccncc1)n2CCOC`, for which the inhibition is 33.4%.
With `O=C(CCn1c(=O)oc2ccccc21)N1CCCCCC1` the figure was -6.91%; with `Cc1cc(C)n(-c2cc(N3CCOCC3)nc(-c3ccccc3)n2)n1`, 12.6%.
To `CCOC(=O)C1=C(NC#N)OC(C)=C(C)C1c1ccc(O)cc1` (centres undefined) belongs 18.3%.
With `CCOc1cc(-c2nc(-c3ccccc3OC)no2)cc(OCC)c1OCC` the figure was 12.6%; with `COc1ccc(-n2nnnc2SCC(=O)N2CCOCC2)cc1`, -10.7%; with `COc1cc(NC(=O)C(C)Oc2ccccc2)c(C(=O)O)cc1OC` (centres undefined), 19.4%.

(Values after PubChem BioAssay.)
